High-throughput results (PubChem)
hgDAF-12 ag = activates the H. glycines DAF-12 receptor ligand-binding domain; HEK293 GAL4-hgDAF12 UAS-luciferase reporter, agonist luminescence; normalized to butyrate control; activation, % at 6.8 µM; 370,000 tested, 1.8% active;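 active = activation above a cutoff set at the mean of all screened compounds plus 3 SD, cut at about 10% in these data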;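 note: 0% = DMSO wells and 100% = sodium butyrate wells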
DAX1 inh-1 = blocks DAX1 repression of SF-1 activated StAR promoter; HEK293T StAR-luciferase reporter, SF-1/DAX-1 repression relief; inhibition, % at 6.8 µM; 370,000 tested, 1.1% active;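 active = inhibition above the mean over all tested compounds plus 3 SD, cut at about 3.6% in these data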;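 note: 0% = DAX-1 cells with DMSO and 100% = cells lacking DAX-1 with DMSO; higher inhibition means more luminescence from relief of DAX-1 repression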
ssDAF12 agonist = activators of S. stercoralis DAF-12 nuclear receptor; HEK293 ssDAF-12/GRIP1 lit1-tk-luc reporter, luminescence; % of 3 µM dafachronic acid response; activation, % at 6.8 µM; 370,000 tested, 1% active; AID 652126;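 active = activation above the mean over all tested compounds plus 3 SD, cut at about 0.9% in these data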;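 note: 0% = DMSO-only wells and 100% = 3 µM delta7-dafachronic acid wells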
hcDAF12 agonist = activates DAF-12 receptor from parasite H. contortus; HEK293 hcDAF-12 lit1-tk-luc reporter, luminescence; 0% DMSO, 100% Δ7-dafachronic acid; 370,000 tested, 1.4% active; activation, % at 6.8 µM; AID 652067;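 active = activation above the mean of all tested compounds plus 3 SD, cut at about 5.5% in these data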;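 note: 100% = response to 3 µM Δ7-dafachronic acid high control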
DAX1 inh-2 = inhibits human nuclear receptor DAX1 | 340,000 tested, 0.99% active | inhibition, % at 6.75 µM | HEK293 Gal4-DAX1 luciferase reporter, luminescence | AID 504766 | P51843;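 active = inhibition above the mean over all tested compounds plus 3 SD, cut at about 4.2% in these data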;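 note: 0% = DAX1-transfected cells with DMSO and 100% = empty-vector control cells with DMSO; inhibition shows as a rise in luminescence from relieved DAX1 repression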
Target sequence (P51843 207-470 limits assumed): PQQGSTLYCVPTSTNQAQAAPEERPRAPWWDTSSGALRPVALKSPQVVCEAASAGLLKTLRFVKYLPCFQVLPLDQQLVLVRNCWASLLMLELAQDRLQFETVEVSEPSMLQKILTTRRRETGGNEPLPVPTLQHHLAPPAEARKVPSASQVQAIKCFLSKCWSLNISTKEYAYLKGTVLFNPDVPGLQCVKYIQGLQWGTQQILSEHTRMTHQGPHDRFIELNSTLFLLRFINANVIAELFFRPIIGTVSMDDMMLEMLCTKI
FXN GAA850 act = frataxin GAA850 promoter activation. 360,000 tested, 0.56% active. activation, % at 6 µM. HEK293 lucGAA850 FXN promoter luciferase reporter, 24 h; percent of 10 µM SAHA response. AID 540364;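 active = activation above the average of all compounds screened plus 3 SD, cutoff fixed separately per campaign, cut at about 7.5% in these data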;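 note: 0% = DMSO wells and 100% = 10 µM SAHA wells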
DAX1 conf = confirmation of human DAX1 (NR0B1) inhibitors. shares compounds with DAX1 inh-1. inhibition, % at 6.8 µM. 2,400 tested, 87% active. HEK293T StAR-promoter luciferase reporter, SF-1/DAX-1 repression;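 active = inhibition above the average of every tested compound plus 3 SD, cut at about 3.8% in these data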;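 note: 0% = DAX-1 cells with DMSO and 100% = no DAX-1 control cells with DMSO; active compounds raise luminescence by relieving repression of the StAR reporter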
SF1 mutant ctr = counter-screen for DAX1 inhibitors: nonselective inhibitors with SF-1 AF2 mutant; 2,400 tested, 78% active; HEK293 StAR-luciferase, luminescence; inhibition, % at 6.8 µM; shares compounds with DAX1 inh-1;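 active = inhibition above the mean of all tested compounds plus 3 SD, cut at about 3% in these data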;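 note: 0% = DAX-1 transfected cells with DMSO and 100% = cells without DAX-1 with DMSO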
LXRb hcDAF ctr = activates human LXR-beta, counter-screen for hcDAF-12 agonists. shares compounds with hcDAF12 agonist. HEK293 Gal4-LXR tk-luc reporter, luminescence, 24 h; normalized: DMSO 0%, positive control 100%. activation, % at 6.8 µM. 3,400 tested, under 10 active;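 active = mean percent activation of the reporter above a cutoff set as the average over tested compounds plus their standard deviation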
Target sequence (P55055 whole entry, looked up, the tested form may be a part): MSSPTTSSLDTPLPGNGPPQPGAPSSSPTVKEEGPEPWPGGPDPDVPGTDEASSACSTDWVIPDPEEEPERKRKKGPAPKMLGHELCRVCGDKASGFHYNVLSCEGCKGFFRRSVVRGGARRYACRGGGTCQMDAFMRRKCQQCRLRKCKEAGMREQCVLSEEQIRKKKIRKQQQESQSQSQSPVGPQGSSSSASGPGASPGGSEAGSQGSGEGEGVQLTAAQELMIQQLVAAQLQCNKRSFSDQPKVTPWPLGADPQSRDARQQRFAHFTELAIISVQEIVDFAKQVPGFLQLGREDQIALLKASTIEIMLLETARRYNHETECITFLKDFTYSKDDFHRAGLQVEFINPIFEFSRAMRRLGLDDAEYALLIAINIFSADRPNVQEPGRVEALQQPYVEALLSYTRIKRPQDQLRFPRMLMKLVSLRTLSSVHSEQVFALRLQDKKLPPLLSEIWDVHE
hcDAF12 ag = hcDAF-12 agonism, confirmation assay. shares compounds with hcDAF12 agonist. HEK293 hcDAF-12 lit1-tk-luc reporter, luminescence; % of Δ7-dafachronic acid response. activation, % at 6.8 µM. 3,400 tested, 61% active;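 active = mean activation across triplicate tests above the threshold derived from the earlier primary screen, cut at about 5.5% in these data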;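 note: 0% = DMSO only wells and 100% = 3 µM Δ7-dafachronic acid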
hgDAF12 conf = confirmation of H. glycines DAF-12 agonists; HEK293 GAL4-hgDAF12 luciferase reporter, agonist mode; percent of butyrate response; activation, % at 6.8 µM; 3,300 tested, 80% active; shares compounds with hgDAF-12 ag;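 active = mean activation over triplicate wells above the hit cutoff derived from the earlier primary screen, cut at about 11% in these data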;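 note: 0% = DMSO low control and 100% = 2 mM sodium butyrate high control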
LXR ag 2 = activates human LXR-beta, counter-screen for DAF-12 agonists; shares compounds with hgDAF-12 ag; HEK293 Gal4-LXR luciferase reporter, 24 h; activation, % at 6.8 µM; 3,300 tested, under 10 active; AID 743051;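 active = mean activation of the triplicate above a set limit carried over from the primary screen, none filed active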
Numbers without * were called inactive; x = not tested or not shown. In the library only some 4.5% were active in any assay of this set; here they are far more common.

SMILES | hgDAF-12 ag | DAX1 inh-1 | ssDAF12 agonist | hcDAF12 agonist | DAX1 inh-2 | FXN GAA850 act | DAX1 conf | SF1 mutant ctr | hgDAF12 conf | LXR ag 2 | others
COc1ccccc1C=C1CCc2ccccc2C1=O | 18* | 8.6* | 0 | 7.2* | x | x | 3.9* | 1 | 13* | 1 | LXRb hcDAF ctr=2;hcDAF12 ag=7.5*
CCOc1ccc(NCc2cc3cc(OC)ccc3[nH]c2=O)cc1 | 0 | 1 | -1 | 2 | -2 | 2 | x | x | x | x
Cc1ccc(-c2nn3c(C)nnc3s2)cc1NC(=O)C(C)C | -1 | -1 | -2 | 0 | 1 | 1 | x | x | x | x
O=C1C(=Cc2ccccc2Cl)CCc2ccccc21 | 23* | 6.5* | 1 | 10* | x | x | 6.7* | 3 | 16* | 1 | LXRb hcDAF ctr=2;hcDAF12 ag=5.9*
Cc1cc(C)c(Cn2cnc3ccccc32)c(C)c1 | -1 | -1 | 0 | 0 | -1 | 1 | x | x | x | x
COc1nc(-c2ccccc2)ccc1-c1noc(-c2cccs2)n1 | 2 | 1 | 0 | 0 | 3 | 3 | x | x | x | x
COC(=O)[C@]12C[C@H](CC(=O)NCCCN3CCCC3=O)C(=O)N(Cc3ccc(Cl)cc3Cl)C1=C[C@H](C1CCCC1)O[C@@H]2C | -3 | -1 | -2 | -1 | x | x | x | x | x | x
N#C/C(=N\Nc1ccc(F)cc1)C(=N)N1CCCCC1 | 18* | 6.0* | 0.9* | 8.1* | 5.3* | 4 | 18* | 7.1* | 18* | 1 | LXRb hcDAF ctr=1;hcDAF12 ag=5
CC(=O)NCc1ccc(-c2nc3ccccc3s2)cc1 | 15* | 6.9* | -1 | 4 | 1 | 3 | 16* | 6.7* | 15* | 1
CCCCC(=O)N1CCN(c2nc3ccc(OCC)cc3s2)CC1 | -2 | 0 | -1 | -1 | -2 | 0 | x | x | x | x
COc1ccc2oc(C(=O)Nc3nccs3)c(C)c2c1 | 18* | 12* | 0 | 8.2* | 2 | 2 | 11* | 7.7* | 23* | 1 | LXRb hcDAF ctr=2;hcDAF12 ag=10*
CC(=O)N(C)c1ccc(N=Nc2c(C)[nH]n(C(N)=S)c2=O)cc1 | 16* | 4.8* | 0 | 6.5* | 4 | 2 | 12* | 5.3* | 17* | 1
Cc1cc(NC(=O)c2ccc3nccnc3c2)ccc1Br | 16* | 5.6* | 1 | 5 | 2 | 3 | 7.6* | 4.7* | 15* | 1
O=C(COC(=O)CNS(=O)(=O)c1ccc(Cl)cc1)NC1CCCCC1 | 1 | 0 | -1 | 0 | 1 | 2 | x | x | x | x
CCCCCCCCN1CCS(=O)(=O)N(Cc2ccc(C(F)(F)F)cc2)C(C(=O)OC)C1 (stereo not given) | -1 | -1 | -1 | -2 | x | x | x | x | x | x
CCc1ccc2nc3nc(C)cc(C)c3c(N)c2c1 | 3 | 0 | 0 | 2 | 0 | -6 | x | x | x | x
CN(C)C(CNC(=O)c1ccc2ccccc2n1)c1ccccc1 (stereo not given) | 0 | 0 | -1 | 0 | -1 | 3 | x | x | x | x
CC(=O)c1cccc(Nc2ccc(Br)cc2)c1 | 14* | 9.7* | -1 | 4 | x | x | 12* | 6.3* | 9 | 0
Cc1ccc(NC(=O)c2nnn(CC(=O)Nc3ccc4c(c3)OCO4)c2N)cc1C | 4 | 0 | 0 | 2 | 0 | 0 | x | x | x | x
CCc1ccc(NC(=O)c2onc(C)c2Cl)cc1 | 29* | 7.7* | 2.2* | 17* | 4.5* | 3 | 13* | 11* | 22* | 1 | LXRb hcDAF ctr=2;hcDAF12 ag=18*
N=C1N(c2ccccc2)C(=S)C(=Nc2ccccc2)N1c1ccccc1 | 17* | 8.6* | 0 | 9.8* | 3 | 2 | -5 | -3 | 7 | 0 | LXRb hcDAF ctr=0;hcDAF12 ag=1
CCn1c(C)cc(C(=O)COC(=O)c2cccnc2SC)c1C | 15* | 5.9* | 0 | 5 | 7.9* | 4 | 6.1* | 4.4* | 14* | 1
COC1=C[C@H](C(=O)N[C@H]2CCCC[C@@H]2NC(C)=O)[C@H](C)[C@@H](c2ccccc2)CC1=O | 1 | 0 | -2 | -3 | x | x | x | x | x | x
CCCCCCN1CCS(=O)(=O)N(Cc2ccc(F)cc2)C(C(=O)OC)C1 (stereo not given) | 1 | -1 | -1 | -1 | x | x | x | x | x | x
COc1cc(OC)c(C(=O)Nc2cc(S(=O)(=O)N3CCOCC3)ccc2N2CCOCC2)cc1OC | -1 | 0 | 0 | 0 | 2 | 0 | x | x | x | x
SMILES | hgDAF-12 ag | DAX1 inh-1 | ssDAF12 agonist | hcDAF12 agonist | DAX1 inh-2 | FXN GAA850 act | DAX1 conf | SF1 mutant ctr | hgDAF12 conf | LXR ag 2 | others
O=C1C(=Cc2ccc(Cl)cc2)CCc2ccccc21 | 15* | 7.4* | -1 | 3 | x | x | 7.4* | 3.3* | 3 | 1
Oc1ccccc1C=NNc1nc2ccccc2s1 | 22* | 5.5* | 3.0* | 16* | 4.4* | 3 | 11* | 8.6* | 19* | 1 | LXRb hcDAF ctr=2;hcDAF12 ag=17*
O=C(Nc1ccc2c(c1)CCC2)c1ccccc1Br | 18* | 6.8* | 1 | 7.2* | 7.6* | 5 | 14* | 6.6* | 17* | 1 | LXRb hcDAF ctr=1;hcDAF12 ag=5
C/C(=N\NC(=O)c1ccc(F)cc1)c1cccc(NC(=O)c2cccc(F)c2)c1 | 3 | 1 | -1 | 3 | 0 | -2 | x | x | x | x
Clc1ccc([C@H]2OC[C@@]3(CNCc4ccc5c(c4)OCO5)CS[C@H](c4ccc(Cl)cc4)N23)cc1 | 5 | x | -2 | -1 | x | x | x | x | x | x
COc1ccc(C(=O)OCCCN(C)C2CN(Cc3cn(Cc4ccc([N+](=O)[O-])cc4)nn3)S(=O)(=O)C2)cc1OC (stereo not given) | -3 | -3 | -1 | -1 | x | x | x | x | x | x
O=C(/C=C\Nc1ccc2c(c1)OCO2)c1cccs1 | 17* | 9.0* | 1.0* | 8.3* | -1 | 1 | 12* | 0 | 12* | 1 | LXRb hcDAF ctr=2;hcDAF12 ag=11*
CCN1C(=O)[C@H]2[C@@H](c3ccc(-c4ccc(F)cc4)c(OC)c3)N[C@@](CC(C)C)(C(=O)OC)[C@H]2C1=O | -1 | -1 | -1 | -2 | x | x | x | x | x | x
O=C(Cc1ccccc1)NCCC1=CCCCC1 | 2 | 1 | -2 | 1 | -1 | 2 | x | x | x | x
